D2 ag-1: D2 dopamine receptor (human) agonism; 0.53% of 340,000 active; P14416; HEK293 T-REx D2 cells, calcium flux agonist mode; activation, % at 2 µM;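 active = activation over 3 SD above normal in the single-dose calcium agonist read, cut at about 30% in these data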; also: 0% is about no effect
Target sequence (P14416 whole entry, looked up): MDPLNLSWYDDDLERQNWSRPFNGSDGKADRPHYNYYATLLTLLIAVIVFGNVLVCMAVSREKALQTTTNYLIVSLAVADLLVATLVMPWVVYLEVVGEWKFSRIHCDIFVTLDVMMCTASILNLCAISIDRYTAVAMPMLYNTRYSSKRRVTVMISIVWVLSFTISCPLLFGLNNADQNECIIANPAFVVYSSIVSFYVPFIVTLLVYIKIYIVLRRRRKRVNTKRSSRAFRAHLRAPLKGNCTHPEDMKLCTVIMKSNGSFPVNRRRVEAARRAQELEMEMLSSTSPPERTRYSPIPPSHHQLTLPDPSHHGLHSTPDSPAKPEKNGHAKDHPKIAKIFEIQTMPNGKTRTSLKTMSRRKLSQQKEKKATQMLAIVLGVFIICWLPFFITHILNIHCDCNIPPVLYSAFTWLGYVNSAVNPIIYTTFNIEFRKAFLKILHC
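Agonism scored from kinetic calcium signal (1 read/sec, 180 s) following compound pin transfer, after a 10 s baseline. Cells: HEK293 Trex line expressing inducible D2 receptor coupled to calcium, dye-loaded after overnight culture at 30 C.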
D2 PAM-1: potentiates the human D2 dopamine receptor allosterically. 0.23% of 360,000 active. AID 624464. potentiation, % (no concentration beside the values). DiscoveRx D2 beta-arrestin cells, luminescence, 90 min; 100% = 57 uM dopamine signal. P14416; in the data active = potentiation above about 50%; inconclusive = mostly about 30% to 49%
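D2 cells co-treated with compound plus 50 nM dopamine (EC20) for 90 min at 37 deg C to detect potentiation. Beta-arrestin recruitment was read as enzyme-fragment luminescence after 1 h at ambient temperature. Full response was set by 57 uM dopamine.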
D2 ag-2: activates the human D2 dopamine receptor. P14416. DiscoveRx PathHunter D2 beta-arrestin, luminescence, 90 min; 100% = 57 uM dopamine signal. activation, % (test concentration not listed). 0.084% of 360,000 active. AID 624465; in the data active = activation above about 40%; inconclusive = between about 15% and that limit
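DiscoveRx PathHunter D2 beta-arrestin cells (2,100/well) attached overnight, then compound-stimulated 90 min at 37 C in HBSS/10 mM HEPES/0.1% Tween-20 buffer; beta-galactosidase complementation read by luminescence after 1 h at ambient temperature. Dopamine 57 uM final (EC100) as control.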
D2 PAM-2: D2 dopamine receptor (human) potentiation. AID 485347. 0.34% of 340,000 active. P14416. HEK293 T-REx D2, calcium flux, EC20 dopamine potentiation. potentiation, % at 10 µM;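 active = potentiation over 3 SD above the plate norm, cut at about 30% in these data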; also: 0% is about no effect
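Potentiation of an EC20 dopamine calcium response is measured in a force-coupled, tetracycline-inducible Hek293 Trex D2 line. Compound-only kinetic reads over 180 s flag agonists before dopamine addition.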
Apoferritin bind: binds horse apoferritin like a general anesthetic; Potency, µM (highest dose often 77.5 µM), for the others: at the highest dose activity change, negative = displacement, usual class: inhibitors; AID 485281; apoferritin/1-aminoanthracene competitive binding, fluorescence; 0.074% of 350,000 active; P02791; also: potency is read from the fitted curve at half-maximal effect; % is scaled to controls: 0 for no effect and ±100 for the full control effect; nearly all actives have a fitted effect of over 20% in size
Target sequence (P02791 2-175 limits assumed): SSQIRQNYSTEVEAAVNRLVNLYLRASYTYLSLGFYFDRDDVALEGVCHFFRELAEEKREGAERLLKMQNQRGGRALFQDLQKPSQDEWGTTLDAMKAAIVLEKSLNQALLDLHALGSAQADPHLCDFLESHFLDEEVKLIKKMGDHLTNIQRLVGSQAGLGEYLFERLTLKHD
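Apoferritin-based anesthetic binding model; compound displacement of fluorescent 1-AMA measured as endpoint fluorescence after 10 minutes at room temperature, scaled to free-ligand and complex controls.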
D2 antag: antagonists of human D2 dopamine receptor | 2% of 340,000 active | inhibition, % at 10 µM | HEK293 TREx D2 cells, calcium flux, dopamine EC80 | P14416; in the data active = inhibition above about 30%; inactive = below that, where a call was filed; also: 0% is about no effect
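Antagonism is scored as inhibition of an EC80 dopamine-evoked calcium signal in a force-coupled, tetracycline-inducible HEK293 T-REx D2 line, with compound present 180 s before agonist.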
D3 arrestin ag: D3 receptor agonism confirmed, beta-arrestin readout | shares compounds with D2 ag-1 | DiscoveRx D3 beta-arrestin cells, luminescence, 90 min | Potency, µM (series often up to 76.9 µM), for the others: top-dose activation, usual class: activators | 4% of 2,300 active;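 also: potency is read from the fitted curve at half-maximal effect; 100% = dopamine control response; nearly all actives have a fitted effect of over 70% in size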
D2 ag-3: activates human D2 dopamine receptor in D3 counterscreen; AID 720507; DiscoveRx PathHunter D2 beta-arrestin, luminescence, 90 min; response scale: percent relative to full dopamine signal; 5.9% of 2,300 active; shares compounds with D2 ag-1; Potency, µM (highest dose often 76.9 µM), for the others: at the highest dose activation, hits mostly activators; also: potency is read from the fitted curve at half-maximal effect; % of control where 0% means no effect; nearly all actives have a fitted effect of over 70% in size
* hit, by the source's call; ? = inconclusive; · = no result shown. Most compounds without a hit are left out; they make up all but 2.5% or so of the library. Unless noted, calls follow the shape of the dose curve; as a rule, active = well fitted curve in the direction sought with a large enough effect; inconclusive = small, poorly fitted or top-dose-only effect, or another doubt; inactive = no such curve, though single readings can be large; an effect the other way counts as inactive or inconclusive.

SMILES	D2 ag-1	D2 PAM-1	D2 ag-2	D2 PAM-2	Apoferritin bind	D2 antag	D3 arrestin ag	D2 ag-3
CCN(CC)CCSc1nnc2c3ccccc3n(Cc3ccccc3)c2n1	-0.1	-26.0	-4.6	-12.9	?	60.3*	-10.1%	-5.7%
O=C(NC1CCCC1)c1ccc(CS(=O)(=O)Cc2ccccc2F)o1	0.2	-5.9	2.2	-8.7	-5.5%	-5.6	·	·
COc1ccc(SC[C@H](Cc2ccccc2)N2CC[C@@H](C(C)(C)C)CCC2=O)cc1	0.5	2.4	1.6	1.1	·	5.6	-12.1%	-2.5%
CC(C(=O)c1c[nH]c(C(N)=O)c1)c1ncc(C(F)(F)F)cc1Cl (stereo unspecified)	1.0	-1.2	4.4	2.3	-5.7%	-5.3	·	·
O=C(Nc1ccccc1Cl)c1cc(C2CCCN(S(=O)(=O)c3cccs3)C2)on1 (stereo unspecified)	·	5.4	3.6	·	·	·	·	·
O=C(NCc1ccc2c(c1)OCO2)c1ccco1	-0.5	-5.1	-1.8	13.4	-10.9%	1.2	·	·
COc1cccc(N2CC(C(=O)Nc3nnc(SCc4cccnc4)s3)CC2=O)c1 (stereo unspecified)	-0.3	-2.3	-1.2	13.3	-6.6%	8.5	·	·
CC(CCc1ccc(O)cc1)NCc1ccc(Br)cc1 (stereo unspecified)	38.8*	-16.0	0.5	-14.6	-10.3%	31.7*	?	2.2%
COc1ccc(SC[C@H](Cc2ccccc2)N2CC[C@@H](O)CCC2=O)cc1	0.1	-5.6	-0.7	-6.7	·	-1.0	·	·
Cc1ccc(C)c(N/C(N)=N/c2nc(C)cc(C)n2)c1	55.9*	-26.1	-8.0	-19.4	-11.9%	22.5	-1.8%	15.9%
C=CCn1c(SCC(=O)NCC(c2ccccc2)N(C)C)nnc1C1CCCCC1 (stereo unspecified)	0.0	-11.4	-1.8	14.3	·	16.8	-10.0%	-2.2%
CCOc1ccc(S(=O)(=O)Nc2ccc(C(=O)N(CC)CC(=O)NCc3cccs3)cc2)cc1	·	-8.4	-1.8	·	·	·	·	·
N#CC(C(=O)OCc1ccccc1)c1nc2ccccc2nc1N1CCOCC1 (stereo unspecified)	4.8	-5.4	-7.8	8.4	?	24.4	-25.4%	-6.7%
CCOC(=O)C1CCN(Cc2ccccn2)CC1	27.0	·	·	-15.0	0.7%	-5.9	·	·
O=C(/C=C/c1ccccc1[N+](=O)[O-])NNC(=O)c1ccncc1	1.4	-5.1	-3.4	0.5	·	0.4	-15.7%	-11.0%
CCOc1ccc(/C(O)=C2/C(=O)C(=O)N(c3ncccn3)C2c2ccccc2)cc1 (stereo unspecified)	50.3*	-10.9	-8.4	-17.6	23.3%	-5.2	-8.9%	-4.9%
CN(c1ccc(C(=O)N2CCN(Cc3ccccc3)CC2)cc1)S(=O)(=O)c1ccccc1	66.6*	9.8	?	-23.6	-5.7%	60.7*	2.1%	?
COc1ccc(NC(=S)NC(C)c2ccncc2)cc1OC (stereo unspecified)	0.4	2.6	-2.1	-1.7	-5.9%	-5.9	·	·
CC(CCc1ccccc1)NCc1ccc(Cl)cc1Cl (stereo unspecified)	51.8*	1.3	13.8	-26.4	-12.3%	45.0*	16.4%	9.8%
COc1cc(/C=C/C(=O)N2CCN(Cc3ccccc3)CC2)cc(OC)c1OC	0.4	-14.8	1.5	8.4	-0.5%	-7.7	·	·
Cc1cccc(NC(=O)c2nc[nH]c2C(=O)N[C@@H](C)c2ccccc2)c1	-0.4	-14.9	-2.3	9.4	·	-4.0	-3.1%	-4.3%
COc1cc(/C=N/NC(=O)c2ccncc2)cc2c1OCO2	0.8	-5.1	-2.6	-7.4	-0.5%	8.5	·	·
O=C(c1cccs1)N1CCN(CCCc2ccccc2)CC1	35.9*	-9.6	2.3	-12.6	-1.9%	58.8*	15.4%	9.4%
C/C(=N\NC(=O)c1ccc(C)cc1C)c1ccc(-n2ccnc2)cc1	0.6	3.5	-0.1	-4.4	-4.8%	3.5	·	·
COc1cccc(CSc2nnnn2-c2ccc(O)cc2)c1	0.7	-5.1	5.1	8.0	-10.3%	3.3	·	·
SMILES	D2 ag-1	D2 PAM-1	D2 ag-2	D2 PAM-2	Apoferritin bind	D2 antag	D3 arrestin ag	D2 ag-3
CCCSCCCNC(=O)Cn1nc(CC)n2c(cc3c(OC)cccc32)c1=O	40.0*	-7.1	-1.6	-9.1	-3.3%	-10.9	15.0%	1.8%
O=C(c1cccc(NS(=O)(=O)c2ccc(Br)cc2)c1)N1CCN(c2ccccc2O)CC1	1.0	-22.9	-4.8	-10.3	·	3.4	9.1%	11.4%
C/C(=N\Nc1ccc(S(=O)(=O)Nc2ccccc2)cc1[N+](=O)[O-])c1ccncc1	·	·	·	20.9	-14.2%	·	·	·
O=C(CCN1CCN(c2ccccc2)CC1)Nc1ccccc1	73.1*	0.6	3.8	-26.8	-4.5%	53.5*	8.8%	23.2%
O=C(/C=C/c1cccc(C(F)(F)F)c1)NNC(=O)c1ccncc1	-0.2	-68.8	-4.8	-5.9	·	4.7	-11.4%	-7.0%
COc1cc(C#Cc2c(-c3cncn3C)n(C)c3ccc(-c4cnc(N5CCOCC5)nc4)cc23)cc(OC)c1	·	-6.5	-1.7	·	·	·	·	·
CCCN(CCC)CCNC(=O)CCC(=O)Nc1ccc2nc(N3CCN(C)CC3)cc(C)c2c1	12.7	-8.3	-2.7	-17.8	485.7%	-3.5	14.1%	15.3%
CC(CCc1ccccc1)NCC(O)c1ccc(O)c(C(N)=O)c1 (stereo unspecified)	72.0*	-2.0	2.5	-26.9	0.0%	67.2*	4.3%	?
CC1=C(C(=O)OC2CCCCC2)C(c2cccnc2)n2nnnc2N1 (stereo unspecified)	61.0*	-2.2	-0.2	-18.8	-13.8%	-4.1	17.7%	11.0%
CC1CN(CCn2cnc3c(N)ncnc32)CC(C)O1 (stereo unspecified)	0.2	-4.1	-0.5	4.7	2.0%	45.8*	1.0%	-0.8%
Cc1ncsc1C(=O)O	·	-7.4	-4.3	·	-0.1%	·	·	·
O=C(O)c1cccc(NC(=O)c2cc(NC(=O)c3ccccc3)cc(NC(=O)c3ccccc3)c2)c1	-1.6	1.7	11.7	1.2	-10.1%	-5.0	·	·
O=C(O)CCCC(=O)Nc1ccc(C(=O)N2CCCCC2)cc1	0.0	-7.1	-3.7	10.8	-4.0%	-6.7	·	·
CC(=O)Nc1ccc(NC(=O)CN2CCN(c3ccccn3)CC2)cc1	81.7*	10.9	?	-19.5	-3.1%	84.2*	?	?
CCC(NC(C)C)C(O)c1ccc(O)c(O)c1 (stereo unspecified)	13.1	-0.2	-0.8	7.8	1.5%	23.9	?	12.4%
O=C(COC(=O)/C=C/c1ccc(OC(F)F)cc1)NC(=O)NC1CCCCC1	·	-2.9	-0.8	·	·	·	·	·

Bioassay records: PubChem, National Center for Advancing Translational Sciences (NCATS)
